Among all 16,000 compounds or so, about 4,000 (25%) were called active. Not shown: some 26% with an inconclusive outcome. Calls come from the whole dose curve; as a rule, active = well fitted curve in the direction sought with a large enough effect; inconclusive = small, poorly fitted or top-dose-only effect, or effect the other way; inactive = no such curve, though single readings can be large or run the other way. Not all results are given here. Numbered stars: 1 amine (or outer) side, 2 acyl side, 3 side chain; on linkers, the order of the positions; unused ones are H or OH. Bridge positions count the residues as written; N and C are the ends. Square brackets hold non-standard residues; d marks the D form. Peptide text beside a SMILES is read from it. I, II: the chains in the order shown. Actinocin(9to1) = Cc1c2oc3c(C)ccc(C(=O)[*:1])c3nc-2c(C(=O)[*:2])c(N)c1=O; aThr = C[C@H](O)[C@H](N)C(=O)O; NMeV = CN[C@H](C(=O)O)C(C)C; Sar = CNCC(=O)O
% is set by controls: 0 for no effect and ±100 for the full control effect.

The target in the assay is Cytochrome P450 2C9 (Homo sapiens) (UniProt P11712). Kind of assay: Cytochrome panel assay with activity outcomes. The conditions noted are these: recombinant CYP, pro-luciferin dealkylation, luminescence, p450-cyp2c9; series mostly up to 57.1 µM.
Cytochrome P450 2C9 (Homo sapiens), sequence (P11712 whole entry, looked up): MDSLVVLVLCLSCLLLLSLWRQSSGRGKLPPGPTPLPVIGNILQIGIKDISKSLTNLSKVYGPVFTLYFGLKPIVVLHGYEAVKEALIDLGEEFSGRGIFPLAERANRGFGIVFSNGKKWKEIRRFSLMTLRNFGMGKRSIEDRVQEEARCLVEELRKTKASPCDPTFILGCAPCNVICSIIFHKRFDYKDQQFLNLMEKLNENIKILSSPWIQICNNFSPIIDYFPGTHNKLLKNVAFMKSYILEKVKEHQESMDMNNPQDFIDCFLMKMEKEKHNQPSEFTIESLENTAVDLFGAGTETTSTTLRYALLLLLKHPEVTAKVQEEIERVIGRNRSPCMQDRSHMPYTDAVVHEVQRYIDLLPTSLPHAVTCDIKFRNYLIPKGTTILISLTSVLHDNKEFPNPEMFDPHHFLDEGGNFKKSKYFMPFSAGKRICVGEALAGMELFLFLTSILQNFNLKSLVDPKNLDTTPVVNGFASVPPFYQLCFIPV
Regarding `c1ccc(-c2nc(NCc3cccnc3)c3ccccc3n2)cc1`, the AC50 is 3.55 µM (active). Still for that read-out and setting: the figure for `CC(/C=C1\N=C(SCc2ccccc2Cl)SC1=O)=C\c1ccccc1` is 1.58 µM (active).

As for `CN(C)CCn1nnnc1SCC1=C(C(=O)O)N2C(=O)[C@@H](NC(=O)Cc3csc(N)n3)[C@@H]2SC1`, the activity, negative = inhibition was -7.71% [at 25.6 µM] (inactive).

Regarding `O=C(COc1ccc2ccccc2c1)Nc1ccc(Cc2ccncc2)cc1`, the AC50 was 0.316 µM (active).

On to `Cc1sc(NC(=O)C(C)C)c(C(=O)Nc2ccccc2)c1C`, for which the AC50 was 12.6 µM (active). With `CN1CCN(c2cc(-c3ccc(N(C)C)cc3)ncn2)CC1`, the activity, negative = inhibition was 14.3% [at 2.29 µM] (inactive). Regarding `CC(C)CC1CC(=O)OC1(C)C(=O)CSc1nc2ccccc2s1` (centres undefined), the AC50 is 28.2 µM (active). Same read-out and setting: in the case of `CC(C)(C)CC(C)(C)c1ccc(OCOCCOCCO)c(Cc2cc(C(C)(C)CC(C)(C)C)cc(Cc3cc(C(C)(C)CC(C)(C)C)ccc3OCOCCOCCO)c2OCOCCOCCO)c1` it was “inactive”.

`COc1ccc(N(CC(=O)O)N=O)cc1`: the activity, negative = inhibition is -1.12% [at 11.4 µM] (inactive). On to `CN(C(=O)CCCOc1ccc2[nH]c(=O)ccc2c1)C1CCCCC1`, for which the AC50 result was “inactive”. Consider `COc1ccccc1N1CCN(CCN(C(=O)C2CCCCC2)c2ccccn2)CC1`, for which the AC50 entry is “inactive”.

For the compound `CC(=O)ON(C(C)=O)S(=O)(=O)c1ccc(Cl)cc1`, the AC50 entry is “inactive”. On the same count and under the same terms, the entry for `Cn1c(=O)c(-c2ccc(Cl)cc2)nc2cncnc21` is “inactive”; for `CCc1cccc2c(C=C(C#N)C#N)cn(CC(=O)N3CCCCC3)c12` it is “inactive”. Still for that read-out and setting: in the case of `Cc1nn(Cc2ccc(Cl)cc2)c(C)c1NC(=O)Cn1nc([N+](=O)[O-])c(Cl)c1C` it was “inactive”; in that of `CN1CCN(S(=O)(=O)c2ccc3[nH]cc(C(=O)O)c(=O)c3c2)CC1`, “inactive”. In the case of `O=C1C2C3C=CC(C3)C2C(=O)N1/N=C/c1cn(Cc2ccc(F)cc2)c2ccccc12` (centres undefined), the AC50 entry is “inactive”. Still for that read-out and setting: the figure for `CCCn1c(C)nc2c(c1=O)c1nc3ccccc3nc1n2CCC1=CCCCC1` is 5.62 µM (active); for `Cc1sc(N)c(C(=O)c2cccc(C(F)(F)F)c2)c1C` it is “inactive”; for `Cn1ncc2c(Nc3cccc(C(=O)O)c3)ncnc21` it is “inactive”. On the same count and under the same terms, in the case of `O=[N+]([O-])c1ccc(N2CCN(CCOc3nonc3-c3ccccc3)CC2)c(Cl)c1` it was 22.4 µM (active); in that of `CN(C)c1ccc(O)c2c1C[C@H]1C[C@H]3[C@@H](N(C)C)C(=O)C(C(N)=O)=C(O)[C@]3(O)C(=O)C1=C2O`, “inactive”. On to `CN(C)C(=C(C#N)C#N)N1CCN(c2ccc(Cl)c(Cl)c2)CC1`, for which the AC50 is 12.6 µM (active). On to `Cn1cccc1C(=O)N1CCC2(CC1)CCN(C(c1ccccc1)c1ccccc1)CC2`, for which the AC50 result is “inactive”. The same measure, in the same setting: in the case of `COc1ccc(C(=O)OC(C)CN2CCN(C)CC2)cc1OC` (centres undefined) it was “inactive”; in that of `Cc1cccc(-n2ncc3c(Nc4c(C)n(C)n(-c5ccccc5)c4=O)ncnc32)c1`, “inactive”. With `CN1CCN(c2ncc3ncc(=O)n(Cc4cccs4)c3n2)CC1`, the AC50 entry was “inactive”.

On to `C=CCn1c(Cc2c[nH]c3ccccc23)nnc1SCC(=O)NCc1ccccc1`, for which the AC50 is 14.1 µM (active). For `CC(C)CC(c1nnnn1C(C)C)N1CCN(c2ccccc2)CC1` (centres undefined), the AC50 is 2 µM (active).

Consider `CCN1C(=O)[C@H]2[C@H]3[C@H](O)[C@H](O)C/C(=N/O[C@@H](C)c4cn([C@H]5COC[C@H]5O)nn4)[C@@H]3CC[C@@H]2C1=O`, for which the activity, negative = inhibition was 9.59% [at 11.4 µM] (inactive). With `Cc1ccc(S(=O)(=O)N2CCCC(C(=O)NCCCN3CCCCC3C)C2)cc1` (centres undefined), the AC50 result was “inactive”.

Turning to `Cc1c2oc3c(C)ccc(C(=O)N[C@@H]4C(=O)N[C@@H](C(C)C)C(=O)N5CCC[C@@H]5C(=O)N(C)CC(=O)N(C)[C@@H](C(C)C)C(=O)O[C@H]4C)c3nc-2c(C(=O)N[C@@H]2C(=O)N[C@@H](C(C)C)C(=O)N3CCC[C@@H]3C(=O)N(C)CC(=O)N(C)[C@@H](C(C)C)C(=O)O[C@H]2C)c(N)c1=O` (I: [aThr]V[dP][Sar][NMeV] / II: [aThr]V[dP][Sar][NMeV]; ester I:1-I:C, II:1-II:C; linker I:N-II:N via Actinocin(9to1)), the AC50 result was “inactive”.

Turning to `N#CCCn1c(=O)c(-c2ccc(F)cc2)nc2cnc(N3CCOCC3)nc21`, the AC50 entry was “inactive”. Same read-out and setting: the figure for `Cc1ccc(NC(=O)N(Cc2ccco2)C(C)c2ccco2)cc1C` (centres undefined) is 12.6 µM (active). For the compound `CC1(C)[C@@H]2CC[C@]1(C)[C@@H](OC(=O)/C=C\c1ccccc1)C2`, the activity, negative = inhibition was -14.1% [at 11.4 µM] (inactive).

Consider `CO[C@H]1COC(=O)[C@@H](C)COC(=O)[C@@H](Cc2ccccc2)NC(=O)C/C=C\[C@H]1C`, for which the activity, negative = inhibition was 5.22% [at 11.4 µM] (inactive). Still for that read-out and setting: the figure for `O=C(CSc1nc2ccc([N+](=O)[O-])cc2s1)c1ccc2ccccc2c1` is -5.5% [at 11.4 µM] (inactive).

With `Cc1nc2sccn2c(=O)c1Cl`, the AC50 result is “inactive”. As for `COc1ccc(COC(=O)N/N=C2/C[C@@H](O)[C@@H](O)[C@@H]3[C@@H]4C(=O)N([C@@H](C)c5ccccc5)C(=O)[C@H]4CC[C@H]23)cc1`, the activity, negative = inhibition is 0.0971% [at 11.4 µM] (inactive).

`CCN(CC)S(=O)(=O)c1cc(C(=O)Nc2ccncc2)ccc1Cl`: the AC50 was 0.141 µM (active). `CO[C@H]1COC(=O)[C@H]2CCCN2C(=O)C/C=C\[C@@H](C)[C@H](OC)COC(=O)C/C=C\[C@@H]1C`: the activity, negative = inhibition is 13.8% [at 11.4 µM] (inactive). `Cc1nnc(NC(=O)CSc2ncnc3c2cnn3-c2ccccc2C)s1`: the AC50 entry is “inactive”. Same read-out and setting: in the case of `COc1cc(C2C(=O)N(C3CCCC3)CC(=O)N2Cc2ccco2)ccc1OC(C)C` (centres undefined) it was 10 µM (active); in that of `Nc1nc(Sc2ccc([N+](=O)[O-])c3nonc23)c2[nH]cnc2n1`, 3.16 µM (active); in that of `O=c1cnc2cnc(Nc3ccccc3)nc2n1C[C@H]1CCCO1`, “inactive”. Same read-out and setting: the figure for `Cc1noc(C)c1C(=O)N1CCC2(CC1)CCN(c1ccncc1)CC2` is 10 µM (active). Still for that read-out and setting: the entry for `COc1ccc(-n2c(=O)c(-c3ccc(Cl)cc3)nc3cnc(N4CCNCC4)nc32)cc1` is “inactive”. As for `COc1ccc(N(CC(=O)NN=C2CCCC2)S(=O)(=O)c2ccccc2)cc1`, the AC50 was 10 µM (active).

In the case of `O=S(=O)(O)[C@@H](c1ccccc1)[C@@H](O)c1ccccc1`, the activity, negative = inhibition is 3.25% [at 11.4 µM] (inactive). Consider `Cc1ccccc1-c1cc(N(C)Cc2ccco2)ncn1`, for which the activity, negative = inhibition was -5.66% [at 2.29 µM] (inactive).

For `CCOC(=O)c1cc(C#N)c(Oc2ccccc2OC)nc1-c1ccccc1`, the AC50 is 7.08 µM (active). `O=C1C2C3C=CC(C2C(=O)N1CN1CCOCC1)C1C2C(=O)N(CN4CCOCC4)C(=O)C2C31` (centres undefined): the activity, negative = inhibition is -4.42% [at 11.4 µM] (inactive). `Cc1cc([C@](C)(N)C(=O)O)ccc1P(=O)(O)O`: the AC50 entry was “inactive”. Still for that read-out and setting: the figure for `O=C(CSc1nc2ccccc2s1)N1c2ccccc2Sc2ccc(C(F)(F)F)cc21` is 3.55 µM (active); for `C=CCn1c(=O)c2c(nc(Br)n2Cc2ccccc2Cl)n(C)c1=O` it is 14.1 µM (active); for `CCC(CC)C(=O)c1c[nH]c(C(=O)NCCCN2CCOCC2)c1` it is “inactive”. The same measure, in the same setting: the entry for `COc1ccc(NC2=NC(=S)N(c3ccc(C)cc3)C23CCCCC3)cc1` is “inactive”; for `Cc1cccc(-c2n[nH]c([N+](=O)[O-])n2)c1` it is 20 µM (active); for `O=C(NCCc1ccccc1)N1c2ccccc2Sc2ccccc21` it is 12.6 µM (active). On the same count and under the same terms, the entry for `COc1cccc(C2=NOC(C(=O)NCCN3CCOCC3)C2)c1` (centres undefined) is “inactive”; for `COC(=O)c1cc(NS(=O)(=O)c2ccc(N3CCCCCC3)c([N+](=O)[O-])c2)cc(C(=O)OC)c1` it is 2.24 µM (active). Regarding `CC1(C)O[C@@H]2C[C@H]3[C@H]4C[C@H](F)C5=CC(=O)CC[C@]5(C)[C@@H]4[C@H](O)C[C@]3(C)[C@]2(C(=O)CO)O1`, the AC50 result is “inactive”. As to `CO[C@@H]1COC(=O)C/C=C\[C@@H](C)[C@H](OC)COC(=O)[C@H](COCc2ccccc2)NC(=O)C/C=C\[C@H]1C`, the activity, negative = inhibition is 3.17% [at 11.4 µM] (inactive). Take `CC(=O)c1ccc(N2CCC(c3cc(-c4ccc(Cl)cc4)n[nH]3)CC2)c([N+](=O)[O-])c1`: the concentration at half-maximal activity (AC50) is 3.98 µM (active). The same measure, in the same setting: in the case of `OCCN=c1cc(-c2ccccc2)oc2ccc(Cl)cc12` it was 2 µM (active); in that of `C[C@@H](C(=O)Nc1ccc2ccccc2c1)[C@@H]1C[C@@]1(C)[C@@H](NC(=O)c1cnccn1)c1ccccc1`, 0.0631 µM (active). Same read-out and setting: in the case of `Cc1nc(Oc2ccc(Cl)cc2)c2oc3ccccc3c2n1` it was “inactive”; in that of `Cc1cccc(OCC(=O)N2CCC(N3CCCCCC3)CC2)c1`, “inactive”; in that of `Cc1cccc(C(CC(=O)N2CCCC2)c2ccccc2)c1O` (centres undefined), 3.98 µM (active). Turning to `COc1ccc(CCCC(=O)NC2CCCCC2)cc1`, the half-maximal activity concentration (AC50) is 10 µM (active). As to `CN[C@]1(C)[C@@H]2CC[C@@H](C2)C1(C)C`, the AC50 entry is “inactive”. As for `NC1=C(O)C(=O)[C@H](c2c[nH]c3ccc(OCc4ccccc4)cc23)O1`, the activity, negative = inhibition is -27.4% [at 11.4 µM] (inactive). Consider `O=[N+]([O-])c1ccc(Nc2nc3ccccc3s2)cc1`, for which the AC50 is 1.26 µM (active).

For the compound `COc1ccc(NC(=O)CC2C(=O)N(c3cccc(OC)c3)C(=O)N2C2CCCCC2)cc1` (centres undefined), the AC50 is 15.8 µM (active). For `CCCCOc1ccccc1C1CC(=O)NC2=C1C(=O)CCC2` (centres undefined), the AC50 was 17.8 µM (active). Same read-out and setting: the entry for `Nc1nc(Nc2ccccc2)nc2c1ncn2[C@@H]1O[C@@H](CO)[C@H](O)[C@@H]1O` is “inactive”; for `COc1ccc2c(c1)c(=O)oc1c(C)c(OCC(=O)N3CCc4ccccc4C3)ccc12` it is 1 µM (active).

For `CCOC(=O)N/N=C1/C[C@@H](O)[C@@H](O)[C@@H]2[C@@H]3C(=O)N([C@@H](C)c4ccccc4)C(=O)[C@H]3CC[C@H]12`, the activity, negative = inhibition is 27.2% [at 11.4 µM] (inactive).

Consider `Cc1cc(-c2ccc(Cl)cc2)oc(=O)c1NC(=O)c1ccccc1`, for which the AC50 result is “inactive”. As to `C/C(=C\C(=O)c1ccc(Cl)cc1)NCc1ccc2c(c1)OCO2`, the AC50 is 7.94 µM (active).

As for `CC(C)NC[C@H](O)c1ccc(NS(C)(=O)=O)cc1`, the AC50 entry is “inactive”. The same measure, in the same setting: the entry for `Cc1ccccc1Oc1ncnc2sccc12` is “inactive”. For the compound `COc1ccc(CCNc2cc(-c3ccccc3)nc3ncnn23)cc1`, the AC50 was 5.62 µM (active).

Turning to `CC1(C)SC(=S)N(NC(=O)Nc2ccccc2)C1N(O)C(=O)Nc1ccccc1` (centres undefined), the AC50 was 10 µM (active).

As to `COCCNC(=O)CCn1c(=O)oc2ccccc21`, the AC50 result is “inactive”. Still for that read-out and setting: the figure for `c1ccc(-c2ccc(N3CCCC4(CCNCC4)C3)cc2)cc1` is 25.1 µM (active); for `O=C1C(=O)N(Cc2ccc(Cl)c(Cl)c2)c2ccccc21` it is “inactive”.

In the case of `N#CCCn1c(=O)cnc2cnc(OCc3ccccc3)nc21`, the AC50 result was “inactive”. On the same count and under the same terms, in the case of `Cc1cc(SCC(=O)c2ccc(Br)cc2)cc(C)[o+]1` it was 2.51 µM (active).

(Values after PubChem BioAssay AID1851 (National Center for Advancing Translational Sciences (NCATS), 2009).)
